The values below come from PubChem BioAssay AID588774 (The Scripps Research Institute Molecular Screening Center, 2011).

Assay [1] in a line: competitive ABPP of pPAFAH versus proteome hydrolases – biochemical, gel-based, FP-Rh fluorescence, complex proteome, SAR compounds, selectivity assay for pPAFAH inhibitor project, SAR follow-up (AID 588774).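 On inhibition: 0% = DMSO-only band intensity and 100% = blank gel background.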 As to conditions: MW 32 kDa, anti-targets inhibited, at 10 µM.
Another assay concerns MW 32 kDa. Described as above. As to conditions: at 10 µM, stronger effect = higher value.

The source made the active and inactive calls.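 How the source made its calls: active means target enzyme inhibited at least 50% at a set dose, and selective over every off-target enzyme by a set factor; inactive means weaker inhibition or too little selectivity.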

What is called inhibition is the drop in the measured response relative to a control, in per cent. As to `Cc1cc(N2CCN(C(=O)Oc3ccc(C4CCCC4)cc3)CC2)c2ccccc2n1`, the anti-target count in assay [1] is 0. In the assay with MW 32 kDa, the inhibition is 0% (inactive).
The compound `COc1ccc(-c2cnn(C(=O)N3CCN(c4cc(C)nc5ccccc45)CC3)n2)cc1` yielded an anti-target count in assay [1] of 8. Also, in the assay on MW 32 kDa, the inhibition is 67% (inactive).
As for `O=C(Oc1noc2cc(Cl)ccc12)N1CCOCC1`, the anti-target count in assay [1] stood at 3. In the assay with MW 32 kDa, the inhibition was 30% (inactive).
Turning to `Cc1cc(N2CCN(C(=O)n3ncc(-c4ccc(OC(F)(F)F)cc4)n3)CC2)c2ccccc2n1`, the anti-target count in assay [1] worked out at 9. Moreover, the inhibition with MW 32 kDa was 87% (inactive).
For `Cc1cc(N2CCN(C(=O)n3ncc(-c4ccc([N+](=O)[O-])cc4)n3)CC2)c2ccccc2n1`, in that order: 9 and 85% (inactive).
For `Cc1cc(N2CCN(C(=O)n3ncc(-c4ccccc4)n3)CC2)c2ccccc2n1`, in that order: 9 and 72% (inactive).
The corresponding values for `Cc1cc(N2CCN(C(=O)Oc3ccc(C(F)(F)F)cc3)CC2)c2ccccc2n1` are 1 and 0% (inactive).
`O=C(Oc1noc2cc(Cl)ccc12)N1CCCCC1` registered an anti-target count in assay [1] of 2. Moreover, in the assay with MW 32 kDa, the inhibition is 0% (inactive).
For `O=C(N1CCOCC1)n1oc2cc(Cl)ccc2c1=O`, in that order: 6 and 39% (inactive).
For `Cc1cc(N2CCN(C(=O)n3oc4cc(Cl)ccc4c3=O)CC2)c2ccccc2n1`, in that order: 3 and 0% (inactive).
The corresponding values for `Cc1cc(N2CCN(C(=O)Oc3ccc(-n4cccc4)cc3)CC2)c2ccccc2n1` are 0 and 0% (inactive).
Compound `Cc1cc(N2CCN(C(=O)Oc3noc4cc(Cl)ccc34)CC2)c2ccccc2n1` displayed an anti-target count in assay [1] of 4. Besides, the inhibition with MW 32 kDa is 0% (inactive).
For `Cc1cc(N2CCN(C(=O)Oc3ccc([N+](=O)[O-])cc3)CC2)c2ccccc2n1`, in that order: 2 and 0% (inactive).
The corresponding values for `Cc1cc(N2CCN(C(=O)Oc3ccc(C4CCCCC4)cc3)CC2)c2ccccc2n1` are 0 and 0% (inactive).
The corresponding values for `Cc1cc(N2CCN(C(=O)Oc3ccc(-c4ccc(Br)cc4)cc3)CC2)c2ccccc2n1` are 0 and 0% (inactive).
For the compound `Cc1cc(N2CCN(C(=O)Oc3ccc(-c4ccccc4)cc3)CC2)c2ccccc2n1`, in assay [1], the anti-target count was determined as 0. For the same compound, the inhibition in the assay on MW 32 kDa was 0% (inactive).
For `Cc1cc(N2CCN(C(=O)n3ncc(-c4ccc(Cl)c(Cl)c4)n3)CC2)c2ccccc2n1`, in that order: 8 and 50% (inactive).
